Source: PubChem BioAssay
In the library only some 5.3% were active in any assay of this set; here they are far more common.
HCV inhibitor: blocks hepatitis C virus; Huh7.5.1 HCVcc-Cre infection, luciferase reporter, 44 h; Potency, µM (titrated, usually from 41.8 µM), for the others: at the top dose activity change, negative = inhibition, usual class: inhibitors; 340,000 tested, 3.4% active; active = well fitted inhibition curve with a large enough effect; inconclusive = small, poorly fitted or top-dose-only effect, or another doubt; inactive = no such curve, though single readings can be large or run the other way
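Antiviral activity was scored by luciferase reporter output from cells infected with HCVcc-Cre (~0.5 moi) in presence of compound, 44 h infection period, cells seeded 1,000/well 4 h prior.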
Marburg entry inh: blocks Marburg virus binding to or entry into cells; Marburg virus pseudotyped entry inhibition, cell reporter; 300,000 tested, 1.8% active; Potency, µM (top dose mostly 37.8 µM), without a hit: at the top dose activity change, negative = inhibition, most hits filed as inhibitors; AID 540276; calls by dose curve; tested in HEK293 cells
Lassa entry inh: Lassa virus entry inhibition; Lassa virus pseudotype entry inhibition, cell reporter; Potency, µM (series often up to 37.9 µM), inactives show at the top dose activity change, negative = inhibition, usual class: inhibitors; 300,000 tested, 1.2% active; calls by dose curve; tested in HEK293 cells; note: nearly all actives have a fitted effect of over 50% in size
FMDV antiviral: antivirals against foot and mouth disease virus | FMDV antiviral cell-based qHTS | Potency, µM (titrated, usually from 57.9 µM), for inactives: at the highest dose activity change, negative = inhibition, actives largely listed as inhibitors | 410,000 tested, 1.2% active; calls by dose curve; tested in HEK293T cells; note: read-out not given here; nearly all actives have a fitted effect of over 45% in size
VACV Venus inh: inhibitors of vaccinia virus (Venus reporter); Potency, µM (highest dose often 36.5 µM), for the others: at the top dose activity change, negative = inhibition, most hits filed as inhibitors; 330,000 tested, 0.46% active; AID 720580; Vaccinia virus Venus reporter expression, fluorescence; calls by dose curve; tested in A549 cells; note: nearly all actives have a fitted effect of over 30% in size
Vaccinia mCherry: vaccinia inhibition (mCherry reporter); Vaccinia virus mCherry reporter infection, fluorescence; Potency, µM (doses to about 36.5 µM), for inactives: top-dose activity change, negative = inhibition, actives largely listed as inhibitors; 310,000 tested, 0.63% active; calls by dose curve; tested in A549 cells; note: nearly all actives have a fitted effect of over 35% in size
The depositor's hits bear a star; i = inactive; ? = inconclusive; . = not tested or not shown; ! = repeats disagree; [ ] = dose if it differs, or a comment. % is set by controls: 0 for no effect and ±100 for the full control effect; potency is the fitted concentration of half-maximal effect.

SMILES	HCV inhibitor	Marburg entry inh	Lassa entry inh	FMDV antiviral	VACV Venus inh	Vaccinia mCherry
O=C(O)c1nn(CCOc2c(Cl)cccc2Cl)c(=O)c2ccccc12	11.5%	?	?	-3.2%	8.8%	11.2µM*
c1ccc(C[n+]2cccc3c4ccccc4ccc32)cc1	?	?	7.08µM*	?	?	?
Cc1cc(SCC(=O)N/N=C/c2ccc(O)c(O)c2)nc2ccccc12	?	?	?	3.1%	1.7%	?
CN(CCO)C[C@H](O)Cn1cnc2c1c(=O)n(C)c(=O)n2C (tested in a mixture with another compound)	.	-16.8%	.	.	.	.
CCOc1ccc(-c2cc(-c3nc(-c4ccc(C)cc4)no3)[nH]n2)cc1	.	.	24.5%[46.1 µM]	-6.7%	-9.3%	-19.6%
c1ccc2c(c1)N1CCCN=C1N2CCN1CCCCC1	?	13µM*	-25.8%	-9.0%	.	.
COc1ccc(C(=O)Nc2ccc(-c3nc4ncccc4o3)cc2C)cc1Br	.	6.6%[46.1 µM]	4.4%[46.1 µM]	-18.0%	?	?
O=C(CCc1ccccc1)N/N=C/c1cc(Br)ccc1O	11.2µM*	22.4µM*	?	-3.7%	?	12.6µM*
O=C(O)Cn1cc(/C=C2\C(=O)NC(=O)N(c3ccc(Cl)cc3)C2=O)c2ccccc21	17.6%	.	.	-4.1%	.	.
CO[C@@]12[C@@H]3N[C@@H]3CN1C1=C(C(=O)C(N)=C(C)C1=O)[C@@H]2COC(N)=O	?	?	?	-4.3%	2.51µM*	5.62µM*
CC(C)Oc1ccc(-c2nc(NCC3CCCO3)c3ccccc3n2)cc1 (stereo not given)	11.2µM*	?	?	?	-5.1%	-20.1%
CC(=O)NS(=O)(=O)c1ccc(NC(=O)C(Sc2ccccc2)c2ccccc2)cc1 (stereo not given)	17.6%	11.4%	-1.7%	-22.0%	0.8%	.
C#CCOCCOCCOCCNc1nc(N2CCOCC2)nc(N2CCN(C(=O)CCCCCCCCCCNC(=O)[C@H](CO)n3cc(CCCCCN)nn3)CC2)n1	0.8%	.	.	-17.8%	-16.6%	i
O=C(NCc1nnc(SCc2ccc(F)cc2)n1-c1ccc(F)cc1)C12CC3CC(CC(C3)C1)C2	?	8.91µM*	?	-23.7%	?	?
CCCn1c(CC)nc([N+](=O)[O-])c1S(=O)(=O)c1ccccc1	12.6µM*	?	?	12.6µM*	.	.
COc1cc(NC(=O)Cc2ccccc2)ccc1NC(=O)c1ccco1	?	25.2%	0.0%	69.4%	.	.
Cc1ccc(NC(=O)c2cc(S(=O)(=O)NCCC3=CCCCC3)ccc2F)cc1F	4.47µM*	?	?	?	?	?
COc1ccc(-c2nn(C)c(=O)c3ccccc23)cc1NC(=O)COc1ccc(C)cc1	?	?	5.8µM*	?	.	.
NC(=O)CSc1nc(-c2ccccc2)nc2ccccc12	?	.	.	0.0%	.	.
O=C(Cn1ccc2ccccc2c1=O)NCC(=O)N1CCN(c2ccccc2F)CC1	-6.6%	3.4%[46.1 µM]	2.1%[46.1 µM]	21.0%	-18.7%	-12.8%
Nc1c(Br)cc(/C=C2\C=Cc3ccccc32)cc1Br	.	.	.	.	-14.1%	-18.0%
COc1ccccc1N1CCN(c2nc(CNC(=O)c3cc(C)oc3C)nc3ccccc23)CC1	.	.	.	-23.0%	-4.9%	-13.0%
Cc1cc2cc(CNC(=S)NC3CCCCC3)ccc2[nH]1	10µM*	-14.1%	?	11.4%	.	.
COc1ccc(S(=O)(=O)N(CCc2ccccc2)CC(=O)Nc2ccc(C)c(C)c2)cc1OC	.	.	?	-26.5%	-15.6%	-15.8%
CC(C)NC(=O)C1CCN(C(=O)c2cc3sccc3n2Cc2ccc(F)cc2)CC1	?	8.2µM*	?	.	?	?
SMILES	HCV inhibitor	Marburg entry inh	Lassa entry inh	FMDV antiviral	VACV Venus inh	Vaccinia mCherry
Cc1ccc(-c2ccc(/C=N\NC(=O)C3C(=O)NCC3c3ccccc3)o2)cc1Cl (stereo not given)	8.91µM*	-25.9%	?	-6.5%	?	?
COc1cc(=O)n2c(c1C(=O)NCc1ccc3c(c1)OCO3)CCN(C(=O)c1ccc(C)cc1)CC2	.	.	.	10.3%	0.0%	i
COc1ccc(-c2cn(-c3ccc(C)cc3C)c(=O)[nH]2)cc1OC	11.2µM*	.	.	-17.3%	-8.3%	?
O=[N+]([O-])c1ccc(/C=N/Nc2ccnc3cc(Cl)ccc23)o1	?	?	-16.1%[46.1 µM]	22.4%	?	15.8µM*
CC(=O)Nc1ccc(C(=O)COC(=O)c2cccs2)c(F)c1	9.1%	.	.	60.7%	.	.
COCCCn1c(SCC(=O)Nc2ccc(C)cc2)nc2ccccc2c1=O	3.8%	-13.5%[46.1 µM]	0.0%	0.8%	1.5%	i
COc1ccc(/C=C2\CCCC3C2=NN(C(=O)c2scnc2C)C3c2ccc(OC)c(OC)c2)cc1OC (stereo not given)	0.1%	?	5.17µM*	-3.0%	.	.
Cc1ccc(-c2cc(C(F)F)n3ncc(C(=O)N4CCc5ccccc5C4)c3n2)cc1	11.2µM*	.	.	-21.6%	?	-29.4%
O=C(Nc1cccc(S(=O)(=O)N2CCCCCC2)c1)c1cc(=O)c2ccccc2o1	?	?	-7.1%	20µM*	-24.0%	-29.0%
C[C@@H]1C=CCCO[C@]12C(=O)N(Cc1ccc(Br)cc1)c1ccccc12	.	26.8%[14.2 µM]	.	.	.	.
Cc1cc(N/N=C/c2ccc([N+](=O)[O-])o2)nc2ccccc12	10µM*	?	0.8%	-24.4%	4.4%	?
CN(Cc1c(F)cccc1Cl)C(=O)c1cccc(S(=O)(=O)N2CCN(Cc3ccccc3)CC2)c1	?	.	.	-22.8%	.	.
CCCC(C(=O)NC1CCCC1)N(C(=O)Cn1nnc(-c2ccc(C)o2)n1)c1ccccc1F (stereo not given)	-19.4%	?	-16.6%[46.1 µM]	6.0%	4.6%	-3.8%
COc1ccc(S(=O)(=O)Nc2ccc(C)cc2)cc1N(C)S(=O)(=O)c1ccc(Cl)cc1	8.91µM*	?	?	.	17.8µM*	?
CC1(C)N=C(SCC(=O)Nc2ccc(Cl)cc2Cl)C(c2ccccc2)=N1	?	-19.0%	-13.0%	?	.	.
COc1cc(/C=C/c2ccc3cccc(OC)c3n2)c(OC(C)=O)c([N+](=O)[O-])c1	8.91µM*	?	?	?	.	.
CC[N+](CC)(CC)CC(=O)Nc1ccc(SC(F)F)cc1	6.9%	9.3%	-0.3%	-7.3%	-12.1%	i
CC1=C(C(=O)Nc2cccnc2)C(c2cccc(O)c2)n2nc(SCc3ccccc3)nc2N1 (stereo not given)	.	.	-1.2%[46.1 µM]	-19.7%	-3.2%	2.8%
Cc1ccc(N2CC(c3nnc(NC(=O)c4ccco4)s3)CC2=O)cc1Cl (stereo not given)	.	2.6%[46.1 µM]	3.0%[46.1 µM]	-14.4%	1.9%	0.5%
CN1/C(=C\C(=O)COc2ccc3c(c2)OCO3)C(C)(C)c2ccccc21	?	-1.2%	-18.1%	25.1µM*	-4.2%	-22.7%
